Data reported in PubChem BioAssay.
Activity calls are given as the source filed them.

Columns and labels:
[1] = system: PRMT1 (protein arginine N-methyltransferase 1); assay: small molecules binding arginine methyltransferase PRMT1 – biochemical, small-molecule microarray, 635 nm fluorescence, primary screen (AID 1088); details: higher = more signal;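 further: binding of Prmt1 protein to compounds spotted on small-molecule microarray slides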
[2] = growth effects on S. cerevisiae YJM789 – YJM789 clinical isolate, OD600, 24 h, basal, primary screen (AID 1089); details: higher = more signal, called active from +8 up or from −8 down;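 further: growth of clinical yeast isolate S. cerevisiae YJM 789 seeded 1000 cells per well; test concentration not given here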
[3] = S. pombe growth modifiers, basal conditions – strain 972, OD600, 24 h, no modulator, primary screen (AID 1090);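 further: basal condition with compound alone and no growth modifier present; test concentration not given here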; details: S. pombe 972 growth, higher = more signal, called active from +8 up or from −8 down
[4] = budding yeast growth modifiers under rapamycin – strain BY4716, OD600, 96 h, primary screen (AID 1091); further: test concentration not given here; details: S. cerevisiae BY4716 + rapamycin, higher = more signal, called active from +8 up or from −8 down
[5] = biological target: Torsin-1A-interacting protein 2 (Homo sapiens) (UniProt Q8NFQ8); assay: small molecules binding lysate-expressed LULL1 – cell lysate, human LULL1 lysate, 635/667 nm fluorescence, primary screen (AID 1092); details: small-molecule microarray, hLULL1 lysate binding, 635 nm fluorescence; higher = more signal;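 further: probe is lysate of COS7 cells overexpressing human LULL1; score merges per-feature 667 nm fluorescence with signal-to-noise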
Torsin-1A-interacting protein 2 (Homo sapiens), sequence (Q8NFQ8 whole entry, looked up): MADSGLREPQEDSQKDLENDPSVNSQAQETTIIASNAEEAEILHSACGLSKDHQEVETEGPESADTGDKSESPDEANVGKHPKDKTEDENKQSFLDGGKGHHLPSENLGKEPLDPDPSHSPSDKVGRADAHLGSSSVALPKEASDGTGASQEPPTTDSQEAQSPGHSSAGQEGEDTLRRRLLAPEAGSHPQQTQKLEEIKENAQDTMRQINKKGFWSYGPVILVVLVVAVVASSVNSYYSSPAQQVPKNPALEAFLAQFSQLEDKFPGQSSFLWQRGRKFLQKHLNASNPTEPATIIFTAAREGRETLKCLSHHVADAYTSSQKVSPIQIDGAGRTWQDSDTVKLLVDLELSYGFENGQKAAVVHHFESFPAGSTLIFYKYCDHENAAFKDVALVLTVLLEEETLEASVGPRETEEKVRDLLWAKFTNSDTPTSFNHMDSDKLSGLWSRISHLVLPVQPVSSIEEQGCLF

[6] = optical density change of DRC41 E. coli – strain DRC41, OD650, 24 h, E. coli filamentation project, primary screen (AID 1093);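 further: MC1000 strain lacking acrAB efflux and sulA so SOS filamentation is blocked; test concentration not given here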; details: E. coli DRC41 growth, higher = more signal, called active from +8 up or from −8 down
[7] = probe aLefty2 binding to arrayed compounds – biochemical, biotinylated probe, 635/667 nm fluorescence, primary screen (AID 1094); details: small-molecule microarray, higher = more signal;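 further: score merges spot fluorescence near 667 nm with spot signal-to-noise ratio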
[8] = system: Noggin (protein binding on small-molecule microarray); assay: small molecules binding Noggin protein – biochemical, 635/667 nm fluorescence, primary screen (AID 1095); details: 635 nm fluorescence, higher = more signal;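 further: score merges 667 nm feature fluorescence with signal to noise over triplicate slides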
[9] = biological target: Neurogenic locus notch homolog protein 3 (Homo sapiens) (UniProt Q9UM47); assay: small molecules binding NOTCH3 protein – biochemical, 635/667 nm fluorescence, primary screen (AID 1096); details: small-molecule microarray, 635 nm fluorescence, higher = more signal
Neurogenic locus notch homolog protein 3 (Homo sapiens), sequence (Q9UM47 whole entry, looked up): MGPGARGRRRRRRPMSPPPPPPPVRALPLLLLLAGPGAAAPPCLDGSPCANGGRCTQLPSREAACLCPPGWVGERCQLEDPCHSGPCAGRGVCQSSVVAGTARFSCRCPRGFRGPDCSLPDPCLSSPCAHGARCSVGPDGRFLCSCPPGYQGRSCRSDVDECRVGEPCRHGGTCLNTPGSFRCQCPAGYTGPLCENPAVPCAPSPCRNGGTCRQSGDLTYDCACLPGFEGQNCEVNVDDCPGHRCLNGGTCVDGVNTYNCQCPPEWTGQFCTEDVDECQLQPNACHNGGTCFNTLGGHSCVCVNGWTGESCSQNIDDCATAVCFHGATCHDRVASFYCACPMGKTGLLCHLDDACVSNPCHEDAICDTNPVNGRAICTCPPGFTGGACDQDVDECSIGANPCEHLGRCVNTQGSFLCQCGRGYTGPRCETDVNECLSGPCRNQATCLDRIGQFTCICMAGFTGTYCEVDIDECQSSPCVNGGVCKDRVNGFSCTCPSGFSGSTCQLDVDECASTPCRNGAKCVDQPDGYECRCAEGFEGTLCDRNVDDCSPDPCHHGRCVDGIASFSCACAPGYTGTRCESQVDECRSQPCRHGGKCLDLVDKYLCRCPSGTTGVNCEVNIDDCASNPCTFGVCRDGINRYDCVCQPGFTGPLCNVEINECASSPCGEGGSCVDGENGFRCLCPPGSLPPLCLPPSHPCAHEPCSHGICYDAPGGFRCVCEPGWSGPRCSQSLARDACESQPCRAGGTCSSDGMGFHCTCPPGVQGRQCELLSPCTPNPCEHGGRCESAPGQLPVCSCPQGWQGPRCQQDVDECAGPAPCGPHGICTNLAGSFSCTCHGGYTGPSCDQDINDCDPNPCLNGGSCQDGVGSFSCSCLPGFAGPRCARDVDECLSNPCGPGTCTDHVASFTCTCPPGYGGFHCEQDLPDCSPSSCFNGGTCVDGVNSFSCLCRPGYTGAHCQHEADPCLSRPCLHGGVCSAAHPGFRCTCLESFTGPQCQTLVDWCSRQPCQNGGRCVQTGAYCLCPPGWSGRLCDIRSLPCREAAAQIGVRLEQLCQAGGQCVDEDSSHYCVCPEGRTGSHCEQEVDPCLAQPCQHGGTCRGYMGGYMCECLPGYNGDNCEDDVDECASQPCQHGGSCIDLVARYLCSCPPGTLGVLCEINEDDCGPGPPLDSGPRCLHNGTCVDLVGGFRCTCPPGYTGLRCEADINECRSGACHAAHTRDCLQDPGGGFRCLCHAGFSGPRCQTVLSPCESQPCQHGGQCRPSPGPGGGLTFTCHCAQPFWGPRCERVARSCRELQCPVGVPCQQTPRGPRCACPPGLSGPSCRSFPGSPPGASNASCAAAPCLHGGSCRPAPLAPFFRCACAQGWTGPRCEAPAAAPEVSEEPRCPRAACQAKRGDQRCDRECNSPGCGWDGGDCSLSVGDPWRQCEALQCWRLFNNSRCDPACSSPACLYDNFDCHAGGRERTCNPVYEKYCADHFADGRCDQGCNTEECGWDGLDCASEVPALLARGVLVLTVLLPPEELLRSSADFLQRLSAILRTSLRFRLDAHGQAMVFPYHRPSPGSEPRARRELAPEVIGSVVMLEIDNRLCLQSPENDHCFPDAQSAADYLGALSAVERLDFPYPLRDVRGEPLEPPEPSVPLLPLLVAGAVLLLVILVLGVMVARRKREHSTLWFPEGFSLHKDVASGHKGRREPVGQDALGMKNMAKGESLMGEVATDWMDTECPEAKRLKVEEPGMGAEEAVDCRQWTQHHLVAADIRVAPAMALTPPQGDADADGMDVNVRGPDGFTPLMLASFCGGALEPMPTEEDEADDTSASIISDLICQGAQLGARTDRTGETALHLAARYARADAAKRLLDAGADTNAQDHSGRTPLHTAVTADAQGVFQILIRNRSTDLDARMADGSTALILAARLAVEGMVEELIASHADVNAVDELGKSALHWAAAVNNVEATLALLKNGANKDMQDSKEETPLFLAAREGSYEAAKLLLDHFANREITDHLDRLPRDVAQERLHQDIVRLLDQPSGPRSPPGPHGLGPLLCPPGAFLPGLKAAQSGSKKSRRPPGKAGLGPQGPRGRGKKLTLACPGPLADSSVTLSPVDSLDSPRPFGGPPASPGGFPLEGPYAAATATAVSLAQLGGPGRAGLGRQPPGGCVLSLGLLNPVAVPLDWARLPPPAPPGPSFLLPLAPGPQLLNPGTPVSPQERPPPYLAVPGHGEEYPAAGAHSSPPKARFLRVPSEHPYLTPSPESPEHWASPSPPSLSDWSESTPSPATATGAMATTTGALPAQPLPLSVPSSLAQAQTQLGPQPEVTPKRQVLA

[10] = probe aEGFR binding to arrayed compounds – biochemical, biotinylated probe, 635/667 nm fluorescence, primary screen (AID 1097); details: small-molecule microarray, higher = more signal;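 further: probe is a biotinylated anti-EGFR antibody binding compounds printed on slides; score combines fluorescence near 667 nm and signal to noise of each spot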
[11] = system: Plasmodium falciparum Sir2 (PF13_0152, Sir2A); assay: Plasmodium falciparum Sir2A binding compounds – biochemical, small-molecule microarray, 635 nm fluorescence, primary screen (AID 1098); details: fluorescence 635 nm, higher = more signal;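 further: score merges spot fluorescence intensity with its signal-to-noise ratio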
[12] = probe aDKK1 binding to arrayed compounds – biochemical, biotinylated probe, 635/667 nm fluorescence, primary screen (AID 1099); details: small-molecule microarray, higher = more signal;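 further: score merges 667nm spot fluorescence with signal to noise across triplicate slides; reference of the scale not given here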
[13] = probe aCHRDL2 binding to arrayed compounds – biochemical, biotinylated probe, 635/667 nm fluorescence, primary screen (AID 1100); details: small-molecule microarray, higher = more signal
[14] = change in splice reporter luminescence, either direction, cell-based, HEK293, spliceosome inhibition project, primary screen (AID 1101); details: HEK293 splicing luciferase reporter, 24 h, higher = more signal, called active from +8 up or from −8 down;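 further: HEK293 cells carrying a splicing-competent luciferase reporter gene; test concentration not given here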
[15] = biological target: Fibroblast growth factor 10 (Homo sapiens) (UniProt O15520); assay: compounds binding fibroblast growth factor 10 – biochemical, small-molecule microarray, 635 nm fluorescence, primary screen (AID 1102); details: FGF10 binding, fluorescence 635 nm, higher = more signal
Fibroblast growth factor 10 (Homo sapiens), sequence (O15520 whole entry, looked up): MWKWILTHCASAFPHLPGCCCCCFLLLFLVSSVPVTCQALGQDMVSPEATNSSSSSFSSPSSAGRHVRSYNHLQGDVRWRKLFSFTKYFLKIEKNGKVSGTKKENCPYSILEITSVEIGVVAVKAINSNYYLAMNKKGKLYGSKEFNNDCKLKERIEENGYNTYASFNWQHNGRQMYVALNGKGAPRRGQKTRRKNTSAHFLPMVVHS

[16] = system: glycogen synthase kinase-3 (GSK3A per assay name; protocol says GSK3B); assay: compounds binding glycogen synthase kinase-3 – biochemical, small-molecule microarray, 635 nm fluorescence, GSK3A, primary screen (AID 1103); details: fluorescence 635 nm, higher = more signal; further: the record names both GSK3A and GSK3B
[17] = biological target: Epidermal growth factor receptor (Homo sapiens) (UniProt P00533); assay: compounds binding epidermal growth factor receptor – biochemical, small-molecule microarray, 635 nm fluorescence, primary screen (AID 1104); details: EGFR binding, higher = more signal;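 further: score merges 667 nm emission intensity with spot signal to noise over triplicate slides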
Epidermal growth factor receptor (Homo sapiens), sequence (P00533 whole entry, looked up): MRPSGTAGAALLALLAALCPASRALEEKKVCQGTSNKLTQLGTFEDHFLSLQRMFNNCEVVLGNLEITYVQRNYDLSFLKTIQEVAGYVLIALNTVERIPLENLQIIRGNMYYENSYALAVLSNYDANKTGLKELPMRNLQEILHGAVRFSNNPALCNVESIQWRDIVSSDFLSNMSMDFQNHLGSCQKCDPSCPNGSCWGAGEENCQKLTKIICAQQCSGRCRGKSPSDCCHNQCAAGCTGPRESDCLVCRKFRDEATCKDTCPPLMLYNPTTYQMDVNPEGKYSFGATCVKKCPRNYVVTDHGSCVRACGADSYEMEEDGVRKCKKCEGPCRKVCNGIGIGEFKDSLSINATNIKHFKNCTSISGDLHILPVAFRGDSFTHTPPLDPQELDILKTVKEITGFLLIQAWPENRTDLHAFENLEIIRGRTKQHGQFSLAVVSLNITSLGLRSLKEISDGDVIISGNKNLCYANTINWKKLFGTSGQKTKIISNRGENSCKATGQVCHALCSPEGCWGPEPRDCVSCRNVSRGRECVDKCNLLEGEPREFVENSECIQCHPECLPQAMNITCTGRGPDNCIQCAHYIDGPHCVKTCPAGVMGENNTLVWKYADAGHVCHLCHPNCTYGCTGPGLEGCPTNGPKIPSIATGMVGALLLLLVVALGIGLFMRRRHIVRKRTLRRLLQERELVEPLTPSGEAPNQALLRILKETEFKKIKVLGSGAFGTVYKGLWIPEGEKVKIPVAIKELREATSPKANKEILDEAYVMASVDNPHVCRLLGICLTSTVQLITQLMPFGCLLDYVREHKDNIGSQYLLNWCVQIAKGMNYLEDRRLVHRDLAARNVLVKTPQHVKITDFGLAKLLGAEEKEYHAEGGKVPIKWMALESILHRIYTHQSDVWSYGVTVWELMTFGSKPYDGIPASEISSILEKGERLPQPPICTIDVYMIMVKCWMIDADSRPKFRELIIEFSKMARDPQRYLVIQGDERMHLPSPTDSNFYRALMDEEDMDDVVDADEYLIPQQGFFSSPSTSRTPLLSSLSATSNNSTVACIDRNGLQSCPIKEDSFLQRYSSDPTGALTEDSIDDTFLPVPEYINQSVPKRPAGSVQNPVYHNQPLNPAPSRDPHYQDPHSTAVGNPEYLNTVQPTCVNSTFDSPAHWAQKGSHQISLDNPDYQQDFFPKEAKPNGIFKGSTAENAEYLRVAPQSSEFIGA

[18] = biological target: Follistatin-related protein 3 (Homo sapiens) (UniProt O95633); assay: compounds binding follistatin-related protein 3 – biochemical, small-molecule microarray, 635 nm fluorescence, primary screen (AID 1105); details: FSTL3 binding, higher = more signal;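 further: score merges emission near 667 nm and signal to noise per printed spot across three slides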
Follistatin-related protein 3 (Homo sapiens), sequence (O95633 whole entry, looked up): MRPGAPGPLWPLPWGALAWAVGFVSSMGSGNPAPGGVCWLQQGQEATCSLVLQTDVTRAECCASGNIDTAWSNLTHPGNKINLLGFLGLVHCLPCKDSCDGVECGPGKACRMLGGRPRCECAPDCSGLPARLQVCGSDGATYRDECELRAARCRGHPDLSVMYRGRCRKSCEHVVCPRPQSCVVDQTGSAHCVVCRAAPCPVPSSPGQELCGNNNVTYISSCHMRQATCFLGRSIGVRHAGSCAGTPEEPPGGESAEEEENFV

[19] = biological target: Dickkopf-related protein 1 (Homo sapiens) (UniProt O94907); assay: small molecules binding DKK1 protein – biochemical, small-molecule microarray, 635 nm fluorescence scan, primary screen (AID 1106); details: higher = more signal;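 further: score merges emission near 667 nm with signal to noise over three replicate slides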
Dickkopf-related protein 1 (Homo sapiens), sequence (O94907 whole entry, looked up): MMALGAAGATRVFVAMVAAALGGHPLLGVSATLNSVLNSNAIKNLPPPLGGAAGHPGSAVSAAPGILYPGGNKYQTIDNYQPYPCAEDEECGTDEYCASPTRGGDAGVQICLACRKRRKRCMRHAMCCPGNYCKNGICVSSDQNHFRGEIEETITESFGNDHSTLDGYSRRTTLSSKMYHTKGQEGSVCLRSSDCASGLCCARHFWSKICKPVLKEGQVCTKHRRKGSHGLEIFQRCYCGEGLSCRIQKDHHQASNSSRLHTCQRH

[20] = system: Inhibin beta A chain (activin A); assay: small molecules binding activin A – biochemical, small-molecule microarray, 635 nm fluorescence scan, primary screen (AID 1107); details: INHBA, higher = more signal;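 further: mouse activin A protein probed at 4.33 µg/mL on printed slides; score merges bound-protein fluorescence near 667 nm with spot signal-to-noise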

| Structure (SMILES) | composite z-score [1] | z-score [2] | z-score [3] | z-score [4] | composite z-score [5] | z-score [6] | composite z-score [7] | composite z-score [8] | composite z-score [9] | composite z-score [10] | composite z-score [11] | composite z-score [12] | composite z-score [13] | z-score [14] | composite z-score [15] | composite z-score [16] | composite z-score [17] | composite z-score [18] | composite z-score [19] | composite z-score [20] |
| --- | --- | --- | --- | --- | --- | --- | --- | --- | --- | --- | --- | --- | --- | --- | --- | --- | --- | --- | --- | --- |
| CC(C)=CCCC=C(C)C(O)C1C=CC2C(=O)N(c3ccccc3)C(=O)C2N1Nc1ccc(C#N)cc1 (stereo not given) | 1.38 | -1.67 (inactive) | 0.0768 (inactive) | 2.31 (inactive) | 3.3 | -1.24 (inactive) | -0.152 | 0.0542 | 1.01 | -0.0828 | 0.669 | 0.473 | 0.722 | -0.403 (inactive) | 0.569 | 1.3 | 0.411 | 1.29 | 0.0902 | 1.16 |
| COC(=O)C(CC#Cc1ccc2c(c1)[C@]1(C(=O)N2)[C@H](C(=O)NC[C@H](O)c2ccccc2)[C@H]2C(=O)O[C@H](c3ccccc3)[C@H](c3ccccc3)N2[C@@H]1c1ccccc1OCCO)C(=O)OC | 1.54 | 2.15 (inactive) | -0.247 (inactive) | 2.59 (inactive) | 2.89 | 2.13 (inactive) | -0.0598 | 0.8 | 1.12 | -0.0332 | 1.19 | 0.138 | 0.141 | 0.163 (inactive) | 1.22 | 1.19 | 0.308 | 0.866 | 0.502 | 0.205 |
| CC(=O)NCCCC[C@@H]1NC(=O)[C@H]2C[C@@H](C(=O)NCCCCCCNC(=O)CS)[C@@H](c3cccc(OCCO)c3)N2C1=O | 1.56 | 0.828 (inactive) | 0.257 (inactive) | 1.28 (inactive) | 2.65 | -0.488 (inactive) | -0.0187 | 0.153 | 0.846 | -0.123 | 1.72 | -0.11 | 0.642 | -0.662 (inactive) | 0.816 | 1.15 | -0.316 | 0.225 | 0.363 | 0.339 |
| O=C1C[C@]2(c3ccc([N+](=O)[O-])cc3)C(=O)N(C3CC3)c3cc(CO)ccc3[C@H]2N1C1CCCCC1 | 0.788 | 0.0359 (inactive) | 0.389 (inactive) | -1.04 (inactive) | 1.2 | 0.221 (inactive) | -0.171 | -0.533 | -0.105 | -0.0656 | 0.389 | -0.0619 | 0.305 | -0.282 (inactive) | -0.104 | 0.139 | -0.0618 | -0.184 | -0.198 | 0.847 |
| CC(=O)OCC1C2CC[C@H]3C(OCc4ccc(F)cc4C(F)(F)F)OC[C@]4(C)[C@H]3C2=C(CN4C(=O)OC(C)(C)C)[C@H](C)C1COC(C)=O (stereo not given in full) | -0.025 | 1.56 (inactive) | 2.04 (inactive) | 1.15 (inactive) | 1.35 | -1.36 (inactive) | 0.054 | 1.2 | -0.439 | -0.0512 | 0.547 | 0.547 | 1.06 | -0.329 (inactive) | 0.398 | -0.466 | -1.08 | -0.925 | -1.31 | 0.838 |
| CC(C)[Si](C#CCCc1ccccc1)(O[C@H](c1ccccc1)c1cn(Cc2ccccc2)nn1)C(C)C | 1.25 | -1.17 (inactive) | -12.3 (active) | -0.778 (inactive) | 0.958 | 0.791 (inactive) | -0.0095 | 0.797 | 1.13 | 0.0276 | 0.431 | -0.069 | -0.496 | 0.105 (inactive) | 0.559 | 1.28 | 0.618 | 0.773 | 0.611 | 0.152 |
| COc1ccc(C(=O)Nc2cccc(CN3C(=O)[C@@]4(O[C@@H](CC(=O)N5CCC[C@H]5CO)[C@H]([Si](C)(C)c5ccc(OC)cc5)[C@H]4C)c4ccccc43)c2)cc1 | 1.55 | -0.624 (inactive) | 0.706 (inactive) | -1.2 (inactive) | 0.983 | -0.126 (inactive) | -0.102 | 0.766 | 0.957 | -0.118 | 1.21 | -0.0379 | -0.183 | 1 (inactive) | 0.43 | 0.744 | 0.527 | 0.839 | 0.496 | 0.182 |
| C[C@]1(C(=O)O)c2ccccc2C(=O)N(Cc2cc(F)cc(C(F)(F)F)c2)[C@H]1c1ccc(CO)cc1 | 0.413 | -0.994 (inactive) | -1.3 (inactive) | -1.9 (inactive) | 1.64 | 0.581 (inactive) | -0.153 | 1.04 | 0.137 | -0.115 | 1.64 | -0.0944 | 0.249 | 0.395 (inactive) | 0.139 | -0.429 | 0.213 | 0.0304 | -0.336 | 0.561 |
| COc1cc(CO)cc(I)c1O[C@H]1C=C(C(=O)NCCO)C[C@@H](NC2CCCCCC2)[C@@H]1O | 1.53 | 0.543 (inactive) | -8.18 (active) | -0.397 (inactive) | 1.86 | 1.37 (inactive) | -0.166 | 1.22 | 1.01 | -0.0564 | 0.515 | -0.168 | -0.675 | -0.51 (inactive) | 1.38 | 1.16 | 0.44 | 1.29 | 0.772 | 0.0403 |
